Reference: PubChem BioAssay (EPA / NIEHS)
Active and inactive are the calls of the source. The calls were made as follows: active = hit-call score of the fitted dose curve at least 0.9, where 1 is the maximum; inactive = score below 0.9.

Experiments:
[1] = read-out: Interferon-gamma inducible Protein 10 (IP10), CXCL10 (gene 3627); experiment: BSK_KF3CT_IP10: BioMAP Diversity Plus: KF3CT Assay for Interferon-gamma inducible Protein 10 (IP10) Biomarker Activity (AID 2283068); conditions: primary human keratinocytes with fibroblasts; actives raise or lower the signal
In short: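 Human keratinocyte plus foreskin fibroblast primary co-culture exposed to test chemical for 24 h; IP-10 measured by ELISA. Concentration-response fitted bidirectionally against DMSO control as baseline.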

[2] = BSK_KF3CT_SRB: Viability Assessment in the BioMAP Diversity Plus: KF3CT Assay (AID 2283069); conditions: primary human keratinocytes with fibroblasts;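 also: total protein by sulforhodamine B staining as a cytotoxicity measure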
In short: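 Cytotoxicity was gauged by SRB staining (0.1% SRB, 10% TCA fixation, 560 nm) of parallel cultures at 24 h. The cells were primary human skin keratinocytes co-cultured with fibroblasts, and activity was fitted in both directions against DMSO.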

[3] = read-out: Interleukin-1 alpha (IL1a), IL1A (gene 3552); experiment: BSK_KF3CT_IL1a: BioMAP Diversity Plus: KF3CT Assay for Interleukin-1 alpha (IL1a) Biomarker Activity (AID 2283070); conditions: primary human keratinocytes with fibroblasts; actives raise or lower the signal
In short: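 IL-1a was detected by ELISA 24 h after chemical treatment of a co-culture of human skin keratinocytes and foreskin fibroblasts. Gain or loss of signal was fitted against the DMSO baseline.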

[4] = read-out: TIMP metallopeptidase inhibitor 2 (TIMP2), TIMP2 (gene 7077); experiment: BSK_KF3CT_TIMP2: BioMAP Diversity Plus: KF3CT Assay for TIMP metallopeptidase inhibitor 2 (TIMP2) Biomarker Activity (AID 2283071); conditions: primary human keratinocytes with fibroblasts; actives raise or lower the signal
In short: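 Chemicals were dosed onto human skin primary co-cultures of keratinocytes and foreskin fibroblasts, and TIMP-2 was measured by ELISA after 24 hours. Activity in either direction was fitted relative to DMSO.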

[5] = read-out: Transforming growth factor beta 1 (TGFb1), TGFB1 (gene 7040); experiment: BSK_KF3CT_TGFb1: BioMAP Diversity Plus: KF3CT Assay for Transforming growth factor beta 1 (TGFb1) Biomarker Activity (AID 2283072); conditions: primary human keratinocytes with fibroblasts; actives raise or lower the signal
In short: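 KF3CT co-culture (keratinocytes + fibroblasts), 24 h exposure → TGF-b1 ELISA → bidirectional fit, DMSO = baseline. Parallel SRB total-protein staining (0.1% SRB, 10% TCA fixation, 560 nm) for cytotoxicity.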

[6] = read-out: C-C motif chemokine 2 (Homo sapiens) (UniProt P13500); experiment: BSK_KF3CT_MCP1: BioMAP Diversity Plus: KF3CT Assay for Monocyte Chemoattractant Protein 1 (MCP1/CCL2) Biomarker Activity (AID 2283073); conditions: primary human keratinocytes with fibroblasts; actives raise or lower the signal
In short: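 Keratinocytes and foreskin fibroblasts were co-cultured, dosed with chemical, and sampled 24 h later. MCP-1 was quantified by ELISA, and the endpoint was analyzed with bidirectional fitting using DMSO as negative control.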

[7] = read-out: Matrix Metallopeptidase 9 (MMP9), MMP9 (gene 4318); experiment: BSK_KF3CT_MMP9: BioMAP Diversity Plus: KF3CT Assay for Matrix Metallopeptidase 9 (MMP9) Biomarker Activity (AID 2283074); conditions: primary human keratinocytes with fibroblasts; actives raise or lower the signal;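 as to AC50: MMP9 protein level quantified by ELISA in the co-culture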
In short: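 MMP-9 quantified by ELISA after 24 h chemical treatment of primary human skin keratinocyte/fibroblast co-cultures; gain or loss fitted against DMSO, with parallel SRB staining (0.1% SRB, 560 nm) for overt cytotoxicity.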

[8] = read-out: urokinase plasminogen activator (uPA), PLAU (gene 5328); experiment: BSK_KF3CT_uPA: BioMAP Diversity Plus: KF3CT Assay for urokinase plasminogen activator (uPA) Biomarker Activity (AID 2283075); conditions: primary human keratinocytes with fibroblasts; actives raise or lower the signal
In short: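 ELISA read-out of uPA 24 h after dosing human skin keratinocytes co-cultured with foreskin fibroblasts. Signal change fitted both ways relative to DMSO; sulforhodamine B on parallel cultures marks overt cytotoxicity.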

CD40, CD40 (gene 958) = experiment: BSK_LPS_CD40: BioMAP Diversity Plus: LPS Assay for CD40 Biomarker Activity (AID 2283076); conditions: primary human HUVEC with PBMC; actives raise or lower the signal
In short: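 CD40 signal, measured by ELISA, is fitted in both directions relative to DMSO vehicle. The system is an LPS-driven human vascular primary co-culture of endothelial cells and PBMC, sampled 24 h after compound addition.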

[9] = read-out: E-selectin (Homo sapiens) (UniProt P16581); experiment: BSK_LPS_Eselectin: BioMAP Diversity Plus: LPS Assay for Eselectin Biomarker Activity (AID 2283077); conditions: primary human HUVEC with PBMC; actives raise or lower the signal
In short: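 Signal of E-selectin, detected by ELISA, served as the endpoint; cells were umbilical vein endothelium with PBMC, read 24 h after treatment. DMSO defined baseline, and both increases and decreases were fitted.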

E-selectin (Homo sapiens), sequence (P16581 whole entry, looked up): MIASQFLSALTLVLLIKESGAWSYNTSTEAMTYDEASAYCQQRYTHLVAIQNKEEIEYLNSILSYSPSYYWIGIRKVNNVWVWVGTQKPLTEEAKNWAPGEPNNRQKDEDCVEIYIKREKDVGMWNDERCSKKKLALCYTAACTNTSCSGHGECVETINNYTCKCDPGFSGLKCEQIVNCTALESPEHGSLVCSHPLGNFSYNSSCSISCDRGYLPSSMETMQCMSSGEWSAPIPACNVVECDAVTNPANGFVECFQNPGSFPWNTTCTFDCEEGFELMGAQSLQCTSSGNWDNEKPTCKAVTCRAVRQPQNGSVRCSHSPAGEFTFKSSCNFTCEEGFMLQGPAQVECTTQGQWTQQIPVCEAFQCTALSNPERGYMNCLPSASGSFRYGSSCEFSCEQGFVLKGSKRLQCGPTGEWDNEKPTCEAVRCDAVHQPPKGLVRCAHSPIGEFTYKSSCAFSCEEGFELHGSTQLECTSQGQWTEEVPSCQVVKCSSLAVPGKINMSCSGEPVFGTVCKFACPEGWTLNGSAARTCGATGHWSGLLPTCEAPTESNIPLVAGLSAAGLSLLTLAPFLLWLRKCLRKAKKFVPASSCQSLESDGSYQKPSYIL

SMILES | outcome [1] | outcome [2] | outcome [3] | outcome [4] | outcome [5] | outcome [6] | outcome [7] | outcome [8] | outcome (CD40, CD40 (gene 958)) | outcome [9] | AC50 [6] | AC50 [9] | AC50 [7] | AC50 [1] | AC50 [2] | AC50 [3] | AC50 (CD40, CD40 (gene 958))
COC(=O)NC(=S)Nc1ccccc1NC(=S)NC(=O)OC | inactive | inactive | inactive | inactive | inactive | inactive | inactive | inactive | inactive | inactive | – | – | – | – | – | – | –
CN=C=S | inactive | inactive | inactive | inactive | inactive | inactive | inactive | inactive | inactive | inactive | – | – | – | – | – | – | –
CC1(C)C(C=C(Cl)Cl)C1C(=O)OC(C#N)c1cccc(Oc2ccccc2)c1 (stereo not given) | inactive | inactive | inactive | inactive | inactive | inactive | inactive | inactive | inactive | inactive | – | – | – | – | – | – | –
CC(C)N1C(=O)c2ccccc2NS1(=O)=O | inactive | inactive | inactive | inactive | inactive | – | inactive | inactive | inactive | inactive | 0.535 µM (active) | – | – | – | – | – | –
Nc1c(Cl)c(F)nc(OCC(=O)O)c1Cl | inactive | inactive | inactive | inactive | inactive | inactive | inactive | inactive | inactive | inactive | – | – | – | – | – | – | –
O=C(O)c1c(Cl)ccc2cc(Cl)cnc12 | inactive | inactive | inactive | inactive | inactive | inactive | inactive | inactive | inactive | inactive | – | – | – | – | – | – | –
N#Cc1c(Cl)cccc1Cl | inactive | inactive | inactive | inactive | inactive | inactive | inactive | inactive | inactive | – | – | 0.0841 µM (active) | – | – | – | – | –
CCOC(=O)C(C)OC(=O)c1cc(Oc2ccc(C(F)(F)F)cc2Cl)ccc1[N+](=O)[O-] (stereo not given) | inactive | inactive | inactive | inactive | inactive | inactive | – | inactive | inactive | inactive | – | – | 5.83 µM (active) | – | – | – | –
CC(C)Nc1nc(Cl)nc(NC(C)C)n1 | inactive | inactive | inactive | inactive | inactive | inactive | inactive | inactive | inactive | inactive | – | – | – | – | – | – | –
COCc1cnc(C2=NC(C)(C(C)C)C(=O)N2)c(C(=O)O)c1 (stereo not given) | – | inactive | inactive | inactive | inactive | inactive | inactive | inactive | inactive | inactive | – | – | – | 12.3 µM (active) | – | – | –
COCC(C)N(C(=O)CCl)c1c(C)csc1C (stereo not given) | inactive | inactive | inactive | inactive | inactive | inactive | inactive | inactive | inactive | inactive | – | – | – | – | – | – | –
COCC(=O)N(c1c(C)cccc1C)C(C)C(=O)OC (stereo not given) | inactive | inactive | inactive | inactive | inactive | inactive | inactive | inactive | inactive | inactive | – | – | – | – | – | – | –
O=c1n(Cl)c(=O)n(Cl)c(=O)n1Cl | inactive | inactive | inactive | inactive | inactive | inactive | inactive | inactive | inactive | inactive | – | – | – | – | – | – | –
CC(C)N1C(=O)N(c2ccccc2)CSC1=NC(C)(C)C | – | – | – | inactive | inactive | inactive | – | inactive | – | – | – | 30.6 µM (active) | 31.6 µM (active) | 33.2 µM (active) | 30.8 µM (active) | 26.3 µM (active) | 28.2 µM (active)
CCCC(=NOCC)C1=C(O)CC(CC(C)SCC)CC1=O (stereo not given) | inactive | inactive | inactive | inactive | inactive | inactive | inactive | inactive | inactive | inactive | – | – | – | – | – | – | –
COc1cc(Cl)c(OC)cc1Cl | inactive | inactive | inactive | inactive | inactive | inactive | inactive | inactive | inactive | inactive | – | – | – | – | – | – | –
COP(=O)(OC)O/C(C)=C/C(=O)N(C)C | inactive | inactive | inactive | inactive | inactive | inactive | inactive | inactive | inactive | inactive | – | – | – | – | – | – | –
CC(C)NC(=O)N1CC(=O)N(c2cc(Cl)cc(Cl)c2)C1=O | inactive | inactive | inactive | inactive | inactive | inactive | inactive | inactive | inactive | inactive | – | – | – | – | – | – | –
